# B1: unnamed (peptide)
# chain: SNRRPVPRRPSQPLN
# Columns and labels:
# Test in all cases: SPOT peptide array binding signal intensity (averaged, normalized) (arbitrary units (background-subtracted, floor 0; scale differs between SH3 domains)); higher = stronger binding of the SH3 domain to the peptide
# [1] = target: AgAbp1
# Summary of the method: (§1)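 Binding signal is given in arbitrary units that differ between domains and is the normalized, background-subtracted spot intensity averaged across replicates. Each GST-SH3 fusion from one of four yeast species was made in E. coli BL21(DE3), purified on glutathione Sepharose and incubated at 10 μg/ml overnight at 4°C on cellulose-bound synthetic 15-mer peptides in which cysteines were replaced by serines. Detection used anti-GST antibody, an HRP anti-mouse secondary and luminol, followed by imaging and Genespotter quantification.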
# [2] = target: AgBbc1
# Summary of the method: as §1
# [3] = target: AgBem1-D1
# Summary of the method: as §1
# [4] = target: AgBzz1-D1
# Summary of the method: as §1
# [5] = target: AgBzz1-D2
# Summary of the method: as §1
# [6] = target: AgCyk3
# Summary of the method: as §1
# [7] = target: AgFus1
# Summary of the method: as §1
# [8] = target: AgHof1
# Summary of the method: as §1
# [9] = target: AgHse1
# Summary of the method: as §1
# [10] = target: AgLsb1
# Summary of the method: as §1
# [11] = target: AgLsb4
# Summary of the method: as §1
# [12] = target: AgMyo5
# Summary of the method: as §1
# [13] = target: AgNbp2
# Summary of the method: as §1
# [14] = target: AgRvs167
# Summary of the method: as §1
# [15] = target: AgSho1
# Summary of the method: as §1
# [16] = target: AgSla1-D1-D2
# Summary of the method: as §1
# [17] = target: AgSla1-D3
# Summary of the method: as §1
# [18] = target: CaAbp1-D1
# Summary of the method: as §1
# [19] = target: CaAbp1-D2
# Summary of the method: as §1
# [20] = target: CaBbc1
# Summary of the method: as §1
# [21] = target: CaBem1-D1
# Summary of the method: as §1
# [22] = target: CaBzz1-D1
# Summary of the method: as §1
# [23] = target: CaBzz1-D2
# Summary of the method: as §1
# [24] = target: CaCyk3
# Summary of the method: as §1
# [25] = target: CaFus1
# Summary of the method: as §1
# [26] = target: CaHof1
# Summary of the method: as §1
# [27] = target: CaHse1
# Summary of the method: as §1
# [28] = target: CaLsb1
# Summary of the method: as §1
# [29] = target: CaLsb4
# Summary of the method: as §1
# [30] = target: CaMyo5
# Summary of the method: as §1
# [31] = target: CaNbp2
# Summary of the method: as §1
# [32] = target: CaRvs167
# Summary of the method: as §1
# [33] = target: CaRvs167-3
# Summary of the method: as §1
# [34] = target: CaSho1
# Summary of the method: as §1
# [35] = target: CaSla1-D1-D2
# Summary of the method: as §1
# [36] = target: CaSla1-D3
# Summary of the method: as §1
# [37] = target: ScAbp1
# Summary of the method: as §1
# [38] = target: ScBbc1
# Summary of the method: as §1
# [39] = target: ScBem1-D1
# Summary of the method: as §1
# [40] = target: ScBzz1-D1
# Summary of the method: as §1
# [41] = target: ScBzz1-D2
# Summary of the method: as §1
# [42] = target: ScCyk3
# Summary of the method: as §1
# [43] = target: ScFus1
# Summary of the method: as §1
# [44] = target: ScHof1
# Summary of the method: as §1
# [45] = target: ScHse1
# Summary of the method: as §1
# [46] = target: ScLsb1
# Summary of the method: as §1
# [47] = target: ScLsb2
# Summary of the method: as §1
# [48] = target: ScLsb3
# Summary of the method: as §1
# [49] = target: ScLsb4
# Summary of the method: as §1
# [50] = target: ScMyo3
# Summary of the method: as §1
# [51] = target: ScMyo5
# Summary of the method: as §1
# [52] = target: ScNbp2
# Summary of the method: as §1
# [53] = target: ScPex13
# Summary of the method: as §1
# [54] = target: ScRvs167
# Summary of the method: as §1
# [55] = target: ScSho1
# Summary of the method: as §1
# [56] = target: ScSla1-D1-D2
# Summary of the method: as §1
# [57] = target: ScSla1-D3
# Summary of the method: as §1
# [58] = target: SpAbp1-D1
# Summary of the method: as §1
# [59] = target: SpBbc1
# Summary of the method: as §1
# [60] = target: SpBzz1-D1
# Summary of the method: as §1
# [61] = target: SpBzz1-D2
# Summary of the method: as §1
# [62] = target: SpCyk3
# Summary of the method: as §1
# [63] = target: SpHof1
# Summary of the method: as §1
# [64] = target: SpHof1-2
# Summary of the method: as §1
# [65] = target: SpHof1-3
# Summary of the method: as §1
# [66] = target: SpHse1
# Summary of the method: as §1
# [67] = target: SpLsb1
# Summary of the method: as §1
# [68] = target: SpLsb4
# Summary of the method: as §1
# [69] = target: SpMyo1
# Summary of the method: as §1
# [70] = target: SpNbp2
# Summary of the method: as §1
# [71] = target: SpPex13
# Summary of the method: as §1
# [72] = target: SpRvs167
# Summary of the method: as §1
# [73] = target: SpSla1-D1-D2
# Summary of the method: as §1
# [74] = target: SpSla1-D3
# Summary of the method: as §1
binder,measurement,setting,value
B1,SPOT peptide array binding signal intensity,[1],587
same,SPOT peptide array binding signal intensity,[2],790
same,SPOT peptide array binding signal intensity,[3],12
same,SPOT peptide array binding signal intensity,[4],157
same,SPOT peptide array binding signal intensity,[5],61.8
same,SPOT peptide array binding signal intensity,[6],7.5
same,SPOT peptide array binding signal intensity,[7],27
same,SPOT peptide array binding signal intensity,[8],9
same,SPOT peptide array binding signal intensity,[9],18.2
same,SPOT peptide array binding signal intensity,[10],23.5
same,SPOT peptide array binding signal intensity,[11],3680
same,SPOT peptide array binding signal intensity,[12],0.25
same,SPOT peptide array binding signal intensity,[13],1230
same,SPOT peptide array binding signal intensity,[14],64.1
same,SPOT peptide array binding signal intensity,[15],5.75
same,SPOT peptide array binding signal intensity,[16],≤ 0
same,SPOT peptide array binding signal intensity,[17],3
same,SPOT peptide array binding signal intensity,[18],328
same,SPOT peptide array binding signal intensity,[19],574
same,SPOT peptide array binding signal intensity,[20],1250
same,SPOT peptide array binding signal intensity,[21],135
same,SPOT peptide array binding signal intensity,[22],380
same,SPOT peptide array binding signal intensity,[23],153
same,SPOT peptide array binding signal intensity,[24],464
same,SPOT peptide array binding signal intensity,[25],111
same,SPOT peptide array binding signal intensity,[26],≤ 0
same,SPOT peptide array binding signal intensity,[27],20.5
same,SPOT peptide array binding signal intensity,[28],2
same,SPOT peptide array binding signal intensity,[29],4120
same,SPOT peptide array binding signal intensity,[30],2.75
same,SPOT peptide array binding signal intensity,[31],1960
same,SPOT peptide array binding signal intensity,[32],303
same,SPOT peptide array binding signal intensity,[33],3.5
same,SPOT peptide array binding signal intensity,[34],≤ 0
same,SPOT peptide array binding signal intensity,[35],1570
same,SPOT peptide array binding signal intensity,[36],14.2
same,SPOT peptide array binding signal intensity,[37],306
same,SPOT peptide array binding signal intensity,[38],478
same,SPOT peptide array binding signal intensity,[39],22
same,SPOT peptide array binding signal intensity,[40],11.5
same,SPOT peptide array binding signal intensity,[41],36.5
same,SPOT peptide array binding signal intensity,[42],17
same,SPOT peptide array binding signal intensity,[43],56.8
same,SPOT peptide array binding signal intensity,[44],≤ 0
same,SPOT peptide array binding signal intensity,[45],639
same,SPOT peptide array binding signal intensity,[46],425
same,SPOT peptide array binding signal intensity,[47],8.5
same,SPOT peptide array binding signal intensity,[48],6520
same,SPOT peptide array binding signal intensity,[49],1140
same,SPOT peptide array binding signal intensity,[50],4.75
same,SPOT peptide array binding signal intensity,[51],2.75
same,SPOT peptide array binding signal intensity,[52],2500
same,SPOT peptide array binding signal intensity,[53],377
same,SPOT peptide array binding signal intensity,[54],2630
same,SPOT peptide array binding signal intensity,[55],83
same,SPOT peptide array binding signal intensity,[56],2640
same,SPOT peptide array binding signal intensity,[57],66.1
same,SPOT peptide array binding signal intensity,[58],352
same,SPOT peptide array binding signal intensity,[59],472
same,SPOT peptide array binding signal intensity,[60],500
same,SPOT peptide array binding signal intensity,[61],0.75
same,SPOT peptide array binding signal intensity,[62],6
same,SPOT peptide array binding signal intensity,[63],245
same,SPOT peptide array binding signal intensity,[64],204
same,SPOT peptide array binding signal intensity,[65],302
same,SPOT peptide array binding signal intensity,[66],91.5
same,SPOT peptide array binding signal intensity,[67],96
same,SPOT peptide array binding signal intensity,[68],2870
same,SPOT peptide array binding signal intensity,[69],73.1
same,SPOT peptide array binding signal intensity,[70],21.5
same,SPOT peptide array binding signal intensity,[71],4
same,SPOT peptide array binding signal intensity,[72],1830
same,SPOT peptide array binding signal intensity,[73],21
same,SPOT peptide array binding signal intensity,[74],0.5
